Data on 61 compounds can be found in PubChem BioAssay AID449762 (Southern Research Specialized Biocontainment Screening …, 2010).

Each structure is given as a SMILES string. In all, about 330,000 compounds went through this assay and about 1,900 (0.58%) were called active. About 4% were inconclusive and are not listed. Rule as the data show it: inconclusive = inhibition above about 70% without an active follow-up result; inactive = below that. These entries were drawn from the full list. Measured potencies and affinities stand elsewhere.

This experiment is described as follows: M. tuberculosis growth inhibition, HTS (AID 449762).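 Also: bacterial growth assessed after seven days of incubation.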 Conditions: M. tuberculosis H37Rv growth inhibition, 7H9 media; at 25 µM; active compounds read high.
Take `Nc1c(C(=O)Nc2ccc3c(c2)OCCO3)nnn1Cc1ccc(Cl)cc1`: the inhibition was 0.83% (inactive).
In the case of `CCN(CC)c1ccccc1`, the inhibition is 5.27% (inactive).
The value for `Nc1ccc(N(CCO)CCO)cc1` was 6.03% (inactive).
Turning to `O=C(NCc1ccc(Cl)cc1)C1CCN(c2cnccn2)CC1`, the inhibition is 1.73% (inactive).
To `Cc1ccc(NC(=O)Cn2cccc2)cc1` belongs 3.9% (inactive); to `CC(C)(C)c1csc(NNC(=O)c2ccc(Br)cc2)n1`, 66.5% (inactive).
To `COc1ccc2[nH]c3c(c2c1)CCN1C(=O)N([C@@H](C)C(=O)NCCc2ccc(OC)c(OC)c2)C(=O)[C@]31C` belongs -11.9% (inactive).
To `CN(C)/C=C1/C(=O)N(c2ccc([N+](=O)[O-])cc2)N=C1c1ccccc1` belongs 0.35% (inactive); to `CN(C)/C=C1\C(=O)N(c2ccc([N+](=O)[O-])cc2)N=C1c1ccccc1`, -2.09% (inactive); to `NC(=O)c1ccsc1N`, 6.02% (inactive).
With `NC(=O)c1ccc(Cn2c(C(=O)c3ccc(Cl)cc3)c3ccccc3[n+]2[O-])cc1`, the inhibition is 2.02% (inactive).
To `COCCn1c(-c2ccc(OC)cc2)cnc1SCC(=O)Nc1cccc2ccccc12` belongs 57.1% (inactive); to `CCOc1ccc(CNc2ncc(-c3ccccc3)n2C)cc1`, 8.71% (inactive); to `Cn1c(CCNC(=O)c2ccco2)nc2ccccc21`, -1.68% (inactive).
The value for `Cc1cccc(NC(=O)CCCNC(=O)c2ccc(Cl)cc2)n1` was -15.3% (inactive); that for `COc1cc(Cn2ccnc2)c(OC)cc1Cn1ccnc1` was 0.13% (inactive).
To `COc1ccc(NCc2ccc(OC)c(Cn3ccnc3)c2)c(OC)c1` belongs 17.3% (inactive).
Turning to `CCCC(=O)Nc1ccc(-c2csc(NNC(C)=O)n2)cc1`, the inhibition is 8.91% (inactive).
To `CCc1nc(OCCN(C)C)c2oc3ccccc3c2n1` belongs 5.77% (inactive); to `CN(C)CCOc1ncnc2c1oc1ccccc12`, -7.93% (inactive); to `O=C(CCSc1nc(-c2ccco2)cc(C(F)(F)F)n1)NCc1ccccn1`, -4.91% (inactive).
To `Cc1ccc(C)n1-n1c(C)nc2scc(-c3cccs3)c2c1=O` belongs 1.92% (inactive); to `Cc1nc2scc(-c3cccs3)c2c(=O)n1N`, -9.74% (inactive); to `CCCCc1nn(-c2cc(Cl)ccc2OC)c2c1C(=O)CCC2`, -11.2% (inactive).
To `CCOC(=O)c1nn(-c2ccc(F)cc2)c2nc(CC(C)C)c(C#N)c(=O)n12` belongs -13.7% (inactive).
Turning to `Cc1cccc(OC(C)C(=O)OCC(=O)N2CCN(c3ccccc3)CC2)c1` (stereo unspecified), the inhibition is 69.9% (inactive).
The value for `CCc1cc(C(=O)OCC(=O)N2CCC(c3ccccc3)=N2)sc1C` was 9.02% (inactive); that for `Cc1ccc(C(=O)OCC(=O)N2CCC(c3ccccc3)=N2)cc1` was -0.51% (inactive).
To `COc1ccc(NC(=O)c2cc(-c3cc(C)ccc3O)n[nH]2)cc1Cl` belongs -5.54% (inactive).
To `CC(C)(Oc1ccc(Cl)cc1)C(=O)NCc1n[nH]c(=O)c2ccccc12` belongs -7.84% (inactive); to `Cc1nn(C)cc1/C=N/NC(=O)C(C)(C)Oc1ccc(Cl)cc1`, -2.26% (inactive); to `CCOc1ccc(NC(=S)/C(=C(\[O-])c2ccc(C)c([N+](=O)[O-])c2)[n+]2ccccc2)cc1`, -4.46% (inactive).
Turning to `Cc1ccc(CNC(=S)Nc2ccc(C)c([N+](=O)[O-])c2)cc1`, the inhibition was 1.67% (inactive).
With `Cc1ccc(NC(=S)Nc2cc(-c3ccccc3)[nH]n2)cc1Cl`, the inhibition is 3.77% (inactive).
Turning to `CCOc1ccc(NC(=S)Nc2cc(C)[nH]n2)cc1`, the inhibition is 11.8% (inactive).
For the compound `O=C(CN(C(=O)CNC(=O)c1cccs1)c1ccc(F)cc1)NC1CCCC1`, the inhibition was -5.64% (inactive).
The value for `Cc1ccc(C(=O)Nc2cnc3sc(C)nn3c2=O)cc1` was -8.53% (inactive); that for `CC1=C(C(=O)OCC2CCCO2)C(c2ccc(C)cc2)C2=C(CCCC2=O)N1` (stereo unspecified) was -4.69% (inactive); that for `COc1ccc(C2COc3cc(O)ccc3C2)c(OC)c1O` (stereo unspecified) was -7.8% (inactive).
To `CCCSc1nnc(CSc2nc3nc(C)cc(C)n3n2)o1` belongs 6.82% (inactive); to `CCCCSc1nnc(CSc2nc3nc(C)cc(C)n3n2)o1`, -4.57% (inactive).
As for `CC1Cn2c(nc3sc4c(c3c2=O)CCC4)N1CCO` (stereo unspecified), the inhibition is 3.69% (inactive).
For `O=C(c1ccccn1)N1CCN(c2ccc(C(F)(F)F)cn2)CC1`, the inhibition was -9.2% (inactive).
On to `Cc1ccc(C(=O)N2CCN(c3ccc(C(F)(F)F)cn3)CC2)cc1`, for which the inhibition was -8.18% (inactive).
As to `CS(=O)(=O)N(CC(=O)Nc1ccc(C(N)=O)cc1)C1CCCCC1`, the inhibition is 0.92% (inactive).
The value for `CN(CC(=O)Nc1cccc(F)c1)C(=O)CCN1C(=O)C2CC=CCC2C1=O` (stereo unspecified) was -7.97% (inactive); that for `Cc1ccc(C(=O)N2CCC3(CC2)NCCc2[nH]cnc23)cc1` was 0.45% (inactive); that for `CCOC(=O)c1c(-c2ccccc2)c2cc(OC)ccc2n1CCCN(C)C` was 47.1% (inactive).
`Cn1c(=O)c(C(=O)NNC(=O)c2ccccc2Br)c(O)c2ccccc21`: the inhibition is 45.1% (inactive).
On to `Cn1c(=O)c(C(=O)NNC(=O)c2ccccc2Cl)c(O)c2ccccc21`, for which the inhibition was 53.6% (inactive).
The value for `Cc1ccc(C(=O)N/C(=C\c2cccnc2)c2nc3ccccc3[nH]2)cc1` was -7.38% (inactive); that for `Cc1ccc(C(=O)N/C(=C\c2cccs2)c2nc3ccccc3[nH]2)cc1` was -6.82% (inactive).
Consider `CC(C)[C@@]1(c2ccc(Cl)cc2)ON(c2ccccc2C(F)(F)F)C1=O`, for which the inhibition is -3.69% (inactive).
The value for `CCn1c(C)c(C)c2cc(C(=O)NCCCN3CCCC3)ccc21` was -0.8% (inactive).
To `O=C(Nc1nc2c(s1)CCCC2)Oc1ccccc1` belongs -2.24% (inactive); to `O=C(NC(=S)Nc1nc2c(s1)CCCC2)c1ccccc1`, 2.45% (inactive).
The value for `O=C(COc1ccc([N+](=O)[O-])cc1)N/N=C/c1cc([N+](=O)[O-])ccc1N1CCOCC1` was 3.18% (inactive).
As to `CCC(C)NC(=O)CNC(=S)N(Cc1ccccc1)Cc1cccnc1` (stereo unspecified), the inhibition was -7.33% (inactive).
To `Cc1ccc(NCC(O)C(O)C(O)CO)cc1C` (stereo unspecified) belongs -7.11% (inactive).
To `Cc1cc(NC(=O)CCC(=O)N(c2ccccc2)C(C(=O)NC2CCCC2)c2ccccc2C)no1` (stereo unspecified) belongs 0.1% (inactive); to `COc1ccc(N(C(=O)/C=C/C(=O)Nc2cc(C)on2)C(C(=O)NC2CCCC2)c2ccccc2C)cc1` (stereo unspecified), 40% (inactive).
